Assays:
[1] = tested on: Vero E6 infected with SARS-CoV-2; assay: morphology score (similarity to uninfected cells); higher = more like uninfected cells; details: 24 h
[2] = tested on: Vero E6 infected with SARS-CoV-2; assay: SARS-CoV-2 infection rate relative to infected DMSO; higher = more infection, active = 60 or less; details: 24 h

Row | Structure (SMILES) | morphology score [1] | SARS-CoV-2 infection rate [2]
1 | COc1cc(C[C@H](C)[C@H](C)Cc2ccc3c(c2)OCO3)ccc1O [macelignan] (10 µM) | 0.185 | 102% (inactive)
2 | Cc1nc(-c2cn3c(n2)-c2ccc(-c4cnn(C(C)(C)C(N)=O)c4)cc2OCC3)n(C(C)C)n1 [taselisib] (0.833333 µM) | -0.0504 | 98.5% (inactive)
3 | Nc1ncn([C@@H]2O[C@H](CO)[C@@H](O)[C@H]2O)c(=O)n1 [azacitidine] (0.833333 µM) | -0.0243 | 100% (inactive)
4 | CC(O)(C(=O)Nc1ccc(S(=O)(=O)c2ccccc2)cc1)C(F)(F)F (stereo unspecified) (10 µM) | 0.347 | 78% (inactive)
5 | C[C@]12CC[C@@H]3c4ccc(O)cc4C[C@@H](CCCCCCCCC[S+]([O-])CCCC(F)(F)C(F)(F)F)[C@H]3[C@@H]1CC[C@@H]2O (stereo partly specified) [fulvestrant] (10 µM) | -0.187 | 110% (inactive)
6 | OC[C@H]1O[C@H](O[C@H]2[C@H](O)[C@@H](O)[C@H](O)O[C@@H]2CO)[C@H](O)[C@@H](O)[C@@H]1O [D-(+)-maltose] (10 µM) | 0.129 | 86% (inactive)
7 | Cc1cc(OCCN2CCOCC2)nn1-c1ccc2ccccc2c1 (10 µM) | 0.0539 | 99.5% (inactive)
8 | NCCCC[C@@H]1NC(=O)[C@@H](Cc2c[nH]c3ccccc23)NC(=O)[C@H](c2ccccc2)NC(=O)[C@@H]2C[C@@H](OC(=O)NCCN)CN2C(=O)[C@H](Cc2ccccc2)NC(=O)[C@H](Cc2ccc(OCc3ccccc3)cc2)NC1=O [pasireotide] (10 µM) | -0.0469 | 104% (inactive)

From the supplement of paper PMC13380429
